Source: PubChem BioAssay (Tox21)
Inconclusive results are not listed. A number with no mark means an inactive call. Calls of active or inactive are those of the source. Unless noted, calls follow the shape of the dose curve; as a rule, active = well fitted activation curve with a large enough effect in the repeat runs; inconclusive = weak or mixed curves; inactive = no such curve, though single readings can be large or run the other way.

Assay: qHTS assay for small molecule agonists of the p53 signaling pathway (AID 651631; calls by dose curve)
Conditions: HCT-116 p53RE-bla reporter, beta-lactamase FRET ratio, 16 h; series mostly up to 73.3 µM; activation: at the top concentration
Procedure, shortened: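 Stably transfected HCT-116 cells (beta-lactamase behind p53 response elements) get compounds after a 5 h settling period; 16 h later at 37 °C, FRET substrate is loaded and fluorescence read after 2 h.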
% is scaled to controls: 0 for no effect and ±100 for the full control effect; potency is read from the fitted curve at half-maximal effect.
Also: nearly all actives have a fitted effect of over 15% in size.

Compound	activation	Potency
CC(=O)C(C)=O	0.526% [at 95.1 µM]	–
CNS(=O)(=O)c1cc(C(=O)N2CCC(CCN3C4CCC3CC(n3c(C)nc5ccccc53)C4)(c3cccc(F)c3)CC2)c(Cl)cc1F (stereo not given)	4.94%	–
O=C(O)CCS	-3.21% [at 95.1 µM]	–
CCCCCC	4.01%	–
O=C(O)CCC(=O)c1ccc(-c2ccccc2)cc1	-1.54% [at 34.7 µM]	–
CC1CCCO1 (stereo not given)	-1.59%	–
COc1ccc(-c2cc(=S)ss2)cc1	-4.43%	–
COc1ccc(-n2nc(C(F)F)cc2-c2ccc(S(C)=O)cc2)cc1 (stereo not given)	-1.27%	–
O=C(Oc1ccccc1)c1ccc2ccccc2c1O	2.81%	–
SCCc1cnccn1	–	61.1 µM (active)
CCC(C)(C)C(=O)O	-1.85%	–
Cc1cc(CCC(=O)OCCOCCOCCOC(=O)CCc2cc(C)c(O)c(C(C)(C)C)c2)cc(C(C)(C)C)c1O	-1.66%	–
COc1ccc(N)c([N+](=O)[O-])c1	8.1%	–
O=C(O)c1ccc(O)cc1O	-3.46% [at 95.1 µM]	–
c1ccc(CNc2ncnc3c2ncn3C2CCCCO2)cc1 (stereo not given)	-1.58%	–
C[C@@H]1[C@H](O)[C@@H](C)/C=C/C=C\C=C\C=C\C=C\C=C\C=C\[C@H](O[C@@H]2O[C@H](C)[C@@H](O)[C@H](N)[C@@H]2O)C[C@@H]2O[C@](O)(C[C@@H](O)C[C@@H](O)[C@H](O)CC[C@@H](O)C[C@@H](O)CC(=O)O[C@H]1C)C[C@H](O)[C@H]2C(=O)O (stereo in doubt)	6.11%	–
O=C(O)CCC(=O)OC[C@@H](NC(=O)C(Cl)Cl)[C@H](O)c1ccc([N+](=O)[O-])cc1	-1.11%	–
CCN(CC)c1ccc(C(=C2C=CC(=[N+](CC)CC)C=C2)c2ccc(S(=O)(=O)O)cc2S(=O)(=O)[O-])cc1	-0.419%	–
CC[C@@H](CO)NCCN[C@@H](CC)CO	2.14% [at 34.7 µM]	–
O=[N+]([O-])C1(Br)COCOC1	-5%	–
N[C@@H](Cc1cc(I)c(O)c(I)c1)C(=O)O	4.22%	–
CN(C)CC/C=C1\c2ccccc2Sc2ccc(Cl)cc21	–	15 µM (active)
CCOC(=O)C(C)O (stereo not given)	1.56% [at 95.1 µM]	–
Cc1c(C2(c3cc(Br)c(O)c(Br)c3C)OS(=O)(=O)c3ccccc32)cc(Br)c(O)c1Br	0.734%	–
CCC(CO)(CO)CO	-1.41% [at 95.1 µM]	–
CCN(Cc1cccc(S(=O)(=O)O)c1)c1ccc(C(=C2C=CC(=[N+](CC)Cc3cccc(S(=O)(=O)O)c3)C=C2)c2ccccc2S(=O)(=O)[O-])cc1	2.12%	–

Assay: qHTS assay for small molecules that induce genotoxicity in human embryonic kidney cells expressing luciferase-tagged ATAD5 (AID 651632)
Conditions: HEK293T ATAD5-luciferase induction, 16 h; series mostly up to 83.3 µM; activation: at the top concentration
Procedure, shortened: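 Cells were seeded at 2,000 per well, dosed with compound, and incubated 16 hr at 37C in 5% CO2. Luciferase activity was then quantified after a 30 min room-temperature incubation with Amplite.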

Compound	activation	Potency
CC(=O)C(C)=O	4.23% [at 95.3 µM]	–
O=C1[C@@H]2[C@H]3CC[C@H](C3)[C@@H]2C(=O)N1CCCCN1CCN(c2ncccn2)CC1	2.04%	–
CNS(=O)(=O)c1cc(C(=O)N2CCC(CCN3C4CCC3CC(n3c(C)nc5ccccc53)C4)(c3cccc(F)c3)CC2)c(Cl)cc1F (stereo not given)	-9.92%	–
O=C(O)CCS	1.64% [at 95.3 µM]	–
COc1ccc(CCN(C)CCCN2CCc3cc(OC)c(OC)cc3CC2=O)cc1OC	-1.45%	–
O=C(O)CCC(=O)c1ccc(-c2ccccc2)cc1	5.68% [at 39.1 µM]	–
CSCC[C@H](NC(=O)[C@H](Cc1c[nH]c2ccccc12)NC(=O)CCNC(=O)OC(C)(C)C)C(=O)N[C@@H](CC(=O)O)C(=O)N[C@@H](Cc1ccccc1)C(N)=O	3.54%	–
COc1ccc(-n2nc(C(F)F)cc2-c2ccc(S(C)=O)cc2)cc1 (stereo not given)	3.41%	–
O=C(Oc1ccccc1)c1ccc2ccccc2c1O	–	9.69 µM (active)
CCC(C)(C)C(=O)O	1.24%	–
Cc1cc(CCC(=O)OCCOCCOCCOC(=O)CCc2cc(C)c(O)c(C(C)(C)C)c2)cc(C(C)(C)C)c1O	-3.8%	–
CCCCCCCC/C=C\CCCCCCCC(=O)OCCO	1.3% [at 95.3 µM]	–
COc1ccc(N)c([N+](=O)[O-])c1	3.98%	–
COc1ccc2nc(S(=O)Cc3ncc(C)c(OC)c3C)[nH]c2c1 (stereo not given)	–	inactive
C[C@@H]1[C@H](O)[C@@H](C)/C=C/C=C\C=C\C=C\C=C\C=C\C=C\[C@H](O[C@@H]2O[C@H](C)[C@@H](O)[C@H](N)[C@@H]2O)C[C@@H]2O[C@](O)(C[C@@H](O)C[C@@H](O)[C@H](O)CC[C@@H](O)C[C@@H](O)CC(=O)O[C@H]1C)C[C@H](O)[C@H]2C(=O)O (stereo in doubt)	–	inactive
CC(=O)OCCC(C)CC(C)(C)C (stereo not given)	-2.22%	–
O=C1NC(=O)c2cccc3cccc1c23	4.06%	–
CCN(CC)c1ccc(C(=C2C=CC(=[N+](CC)CC)C=C2)c2ccc(S(=O)(=O)O)cc2S(=O)(=O)[O-])cc1	-12.3%	–
CCCCC[C@H](O)/C=C/[C@H]1[C@H](O)CC(=O)[C@@H]1C/C=C\CCCC(=O)O	4.72%	–
O=[N+]([O-])C1(Br)COCOC1	2.97%	–
CCCCOC(=O)CCCCC(=O)OCCCC	1.36%	–
N[C@@H](Cc1cc(I)c(O)c(I)c1)C(=O)O	-2.47%	–
O=C(O)c1cccc(C[C@@H]2COc3ccc(OCc4nc5cc(F)ccc5s4)cc3[C@@H]2O)c1	2.53%	–
CN(C)CC/C=C1\c2ccccc2Sc2ccc(Cl)cc21	-6.27%	–
CCOC(=O)C(C)O (stereo not given)	-3.29% [at 95.3 µM]	–
Cc1c(C2(c3cc(Br)c(O)c(Br)c3C)OS(=O)(=O)c3ccccc32)cc(Br)c(O)c1Br	-13.2%	–
CCC(CO)(CO)CO	0.521% [at 95.3 µM]	–
CCOC(=O)c1ccc(NC(=O)CN2CCCCC2)cc1	3.97%	–
CCN(Cc1cccc(S(=O)(=O)O)c1)c1ccc(C(=C2C=CC(=[N+](CC)Cc3cccc(S(=O)(=O)O)c3)C=C2)c2ccccc2S(=O)(=O)[O-])cc1	-10.5%	–
